Measured values published in the supplement of paper PMC10849652.
Targets with a hit are over-represented here; the source holds about 7,900 in all. About 0.6% of all pairs of compound and target were hits. Unmarked numbers belong to inactive results.

Tests used:
Test in all cases: log2 fold change, soluble protein after heating vs DMSO (PISA); higher = thermal stabilisation; K562 cells, 10 uM, 30 min; active = over 0.2 and 3.5 SD of the protein, either way, in both replicates (recomputed)
[1] = compound: C1=CC=C(C=C1)[C@H](COC2=CC3=C(C=C2)NC(=O)N3)NC(=O)C4=CC=CN(C4=O)CC5=CC(=C(C=C5)F)F
Summary of the method: (§1)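 K562 cells (2×10^6 cells/mL) were treated with 10 μM compound for 30 min, and aliquots were heated for 3 min over 48°C-58°C. Pooled aliquots were extracted in PBS with 0.5% NP-40 at 4°C, and the supernatant after 21,000xg for 90 min was measured by TMTpro 16plex LC-MS/MS with channel sums equalised. Reported thermal stability, relative to control samples and from duplicates, is a log2 fold change.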

[2] = compound: CC1=C(SC2=C1C(=N[C@H](C3=NN=C(N32)C)CC(=O)N)C4=CC=C(C=C4)Cl)C
Summary of the method: as §1

[3] = compound: CC1=C2C(=CC=C1)N=C(N(C2=O)C3=CC=CC=C3C)CN4C=NC5=C(N=CN=C54)N
Summary of the method: as §1

[4] = compound: Cc1sc2c(c1C)C(c1ccc(Cl)cc1)=N[C@@H](CC(=O)OC(C)(C)C)c1nnc(C)n1-2
Summary of the method: as §1

[5] = compound: c1ccc([C@@H]2C[C@H]2NC2CCNCC2)cc1
Summary of the method: as §1

UniProt P13473, sequence (P13473 whole entry, looked up): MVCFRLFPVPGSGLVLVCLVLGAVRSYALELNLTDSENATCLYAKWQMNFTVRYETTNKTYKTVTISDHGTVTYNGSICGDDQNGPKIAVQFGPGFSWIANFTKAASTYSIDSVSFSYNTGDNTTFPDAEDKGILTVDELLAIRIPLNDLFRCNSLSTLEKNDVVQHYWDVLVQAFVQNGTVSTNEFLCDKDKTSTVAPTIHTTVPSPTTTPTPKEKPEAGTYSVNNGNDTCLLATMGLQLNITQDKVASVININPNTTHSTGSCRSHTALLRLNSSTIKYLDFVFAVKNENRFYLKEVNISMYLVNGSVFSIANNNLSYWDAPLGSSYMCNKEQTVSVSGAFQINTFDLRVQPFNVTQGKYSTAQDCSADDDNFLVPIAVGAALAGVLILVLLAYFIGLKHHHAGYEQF
UniProt Q9H3F6, sequence (Q9H3F6 whole entry, looked up): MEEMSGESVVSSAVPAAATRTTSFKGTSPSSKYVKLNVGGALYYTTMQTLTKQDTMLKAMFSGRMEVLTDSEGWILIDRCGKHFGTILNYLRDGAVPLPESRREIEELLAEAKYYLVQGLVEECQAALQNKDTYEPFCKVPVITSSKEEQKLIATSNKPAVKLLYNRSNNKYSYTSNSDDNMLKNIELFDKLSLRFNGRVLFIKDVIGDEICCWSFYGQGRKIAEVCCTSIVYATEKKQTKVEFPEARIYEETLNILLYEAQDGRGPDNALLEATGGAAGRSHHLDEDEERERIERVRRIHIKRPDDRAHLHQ
UniProt Q96EK5, sequence (Q96EK5 whole entry, looked up): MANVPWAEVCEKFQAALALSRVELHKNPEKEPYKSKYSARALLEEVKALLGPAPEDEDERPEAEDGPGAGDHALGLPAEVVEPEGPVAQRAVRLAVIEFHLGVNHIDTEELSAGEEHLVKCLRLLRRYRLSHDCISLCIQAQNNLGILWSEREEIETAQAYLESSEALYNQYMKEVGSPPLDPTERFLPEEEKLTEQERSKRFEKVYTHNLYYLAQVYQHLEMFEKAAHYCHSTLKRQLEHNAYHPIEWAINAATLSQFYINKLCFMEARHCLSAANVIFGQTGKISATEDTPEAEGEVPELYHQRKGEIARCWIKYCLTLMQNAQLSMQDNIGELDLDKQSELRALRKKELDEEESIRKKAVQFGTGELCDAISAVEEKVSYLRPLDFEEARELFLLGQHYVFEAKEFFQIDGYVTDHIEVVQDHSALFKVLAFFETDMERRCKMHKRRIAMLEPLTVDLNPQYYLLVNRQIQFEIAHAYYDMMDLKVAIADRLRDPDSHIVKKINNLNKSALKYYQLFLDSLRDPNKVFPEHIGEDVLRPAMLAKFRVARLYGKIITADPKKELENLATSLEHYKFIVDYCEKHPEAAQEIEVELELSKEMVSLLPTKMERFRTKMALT
UniProt Q8IWA4, sequence (Q8IWA4 whole entry, looked up): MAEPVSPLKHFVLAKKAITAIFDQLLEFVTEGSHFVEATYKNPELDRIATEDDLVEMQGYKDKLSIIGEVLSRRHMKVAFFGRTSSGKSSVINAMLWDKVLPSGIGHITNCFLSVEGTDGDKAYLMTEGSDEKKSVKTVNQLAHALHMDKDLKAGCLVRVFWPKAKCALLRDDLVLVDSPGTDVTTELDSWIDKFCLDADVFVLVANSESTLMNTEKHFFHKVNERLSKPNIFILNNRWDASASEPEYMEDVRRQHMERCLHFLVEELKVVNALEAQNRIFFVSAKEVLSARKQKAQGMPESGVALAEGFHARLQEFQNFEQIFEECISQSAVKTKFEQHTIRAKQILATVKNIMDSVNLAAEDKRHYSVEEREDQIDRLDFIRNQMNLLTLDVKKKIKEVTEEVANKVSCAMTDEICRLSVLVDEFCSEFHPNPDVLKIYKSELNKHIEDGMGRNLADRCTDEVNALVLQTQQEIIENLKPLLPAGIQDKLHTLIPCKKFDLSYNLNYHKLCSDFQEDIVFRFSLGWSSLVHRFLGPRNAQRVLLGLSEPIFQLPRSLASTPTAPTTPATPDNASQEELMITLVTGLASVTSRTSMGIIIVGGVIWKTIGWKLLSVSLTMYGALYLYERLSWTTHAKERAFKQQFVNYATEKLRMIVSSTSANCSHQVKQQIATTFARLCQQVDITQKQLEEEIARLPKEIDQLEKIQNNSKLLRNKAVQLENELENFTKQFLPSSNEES
UniProt Q9H1H9, sequence (Q9H1H9 whole entry, looked up): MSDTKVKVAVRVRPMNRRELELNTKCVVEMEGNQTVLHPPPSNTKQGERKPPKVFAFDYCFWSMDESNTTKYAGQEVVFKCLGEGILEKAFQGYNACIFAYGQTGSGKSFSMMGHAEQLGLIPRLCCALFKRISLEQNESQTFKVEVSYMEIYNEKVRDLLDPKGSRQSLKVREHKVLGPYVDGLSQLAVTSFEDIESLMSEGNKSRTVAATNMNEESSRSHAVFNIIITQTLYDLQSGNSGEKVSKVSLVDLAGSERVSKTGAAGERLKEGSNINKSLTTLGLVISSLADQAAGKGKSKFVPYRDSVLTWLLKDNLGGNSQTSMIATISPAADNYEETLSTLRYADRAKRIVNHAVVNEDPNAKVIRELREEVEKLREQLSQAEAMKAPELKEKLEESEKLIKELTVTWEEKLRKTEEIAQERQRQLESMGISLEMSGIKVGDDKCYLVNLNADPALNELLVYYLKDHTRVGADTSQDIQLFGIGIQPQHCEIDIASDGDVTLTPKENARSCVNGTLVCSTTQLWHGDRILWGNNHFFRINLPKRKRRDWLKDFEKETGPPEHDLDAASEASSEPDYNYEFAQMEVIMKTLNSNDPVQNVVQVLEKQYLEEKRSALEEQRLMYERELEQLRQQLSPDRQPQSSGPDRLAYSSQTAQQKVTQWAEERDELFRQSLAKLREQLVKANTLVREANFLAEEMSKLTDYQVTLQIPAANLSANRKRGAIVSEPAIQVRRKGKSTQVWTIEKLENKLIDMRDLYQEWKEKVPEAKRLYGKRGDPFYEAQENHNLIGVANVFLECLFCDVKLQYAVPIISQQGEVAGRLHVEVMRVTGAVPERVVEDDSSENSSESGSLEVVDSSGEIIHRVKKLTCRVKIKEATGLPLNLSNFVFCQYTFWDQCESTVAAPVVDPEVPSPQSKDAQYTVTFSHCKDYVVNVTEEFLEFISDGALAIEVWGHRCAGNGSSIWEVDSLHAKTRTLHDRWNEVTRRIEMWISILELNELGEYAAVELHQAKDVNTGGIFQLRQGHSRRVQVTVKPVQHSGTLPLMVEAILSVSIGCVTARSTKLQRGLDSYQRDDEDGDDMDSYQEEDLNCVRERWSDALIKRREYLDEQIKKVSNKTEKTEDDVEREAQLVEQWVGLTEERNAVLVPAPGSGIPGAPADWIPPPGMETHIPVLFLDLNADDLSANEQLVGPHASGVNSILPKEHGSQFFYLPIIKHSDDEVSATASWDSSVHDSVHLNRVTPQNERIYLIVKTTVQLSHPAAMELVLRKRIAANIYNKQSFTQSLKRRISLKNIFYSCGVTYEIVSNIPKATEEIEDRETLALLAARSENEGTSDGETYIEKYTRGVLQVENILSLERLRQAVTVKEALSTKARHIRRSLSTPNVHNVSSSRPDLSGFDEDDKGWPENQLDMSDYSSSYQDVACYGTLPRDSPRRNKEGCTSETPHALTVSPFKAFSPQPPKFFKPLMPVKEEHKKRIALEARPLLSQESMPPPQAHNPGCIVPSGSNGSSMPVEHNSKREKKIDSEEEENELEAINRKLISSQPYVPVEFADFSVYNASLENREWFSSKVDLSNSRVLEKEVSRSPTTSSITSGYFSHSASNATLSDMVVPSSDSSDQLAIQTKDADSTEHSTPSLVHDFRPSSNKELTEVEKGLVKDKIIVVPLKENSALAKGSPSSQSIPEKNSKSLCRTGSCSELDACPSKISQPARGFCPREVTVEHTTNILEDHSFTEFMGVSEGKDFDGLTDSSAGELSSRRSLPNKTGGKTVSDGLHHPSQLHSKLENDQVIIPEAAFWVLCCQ
UniProt A1L0T0, sequence (A1L0T0 whole entry, looked up): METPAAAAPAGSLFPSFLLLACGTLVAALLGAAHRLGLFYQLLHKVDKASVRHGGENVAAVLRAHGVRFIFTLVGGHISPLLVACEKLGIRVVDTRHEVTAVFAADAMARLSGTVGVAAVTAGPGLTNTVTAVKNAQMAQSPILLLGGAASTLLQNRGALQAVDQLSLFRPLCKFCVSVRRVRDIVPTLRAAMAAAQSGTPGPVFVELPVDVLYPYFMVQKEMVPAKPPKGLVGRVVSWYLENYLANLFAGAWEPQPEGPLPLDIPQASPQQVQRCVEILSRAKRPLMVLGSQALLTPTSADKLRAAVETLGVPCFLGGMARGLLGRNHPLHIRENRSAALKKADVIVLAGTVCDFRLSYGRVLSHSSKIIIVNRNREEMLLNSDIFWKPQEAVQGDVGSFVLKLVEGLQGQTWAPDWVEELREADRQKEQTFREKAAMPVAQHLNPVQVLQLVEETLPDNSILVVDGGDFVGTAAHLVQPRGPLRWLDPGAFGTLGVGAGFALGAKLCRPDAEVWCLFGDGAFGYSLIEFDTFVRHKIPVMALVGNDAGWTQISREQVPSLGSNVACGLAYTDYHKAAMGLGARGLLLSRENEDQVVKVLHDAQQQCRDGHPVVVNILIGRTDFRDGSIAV
UniProt Q96LU5, sequence (Q96LU5 whole entry, looked up): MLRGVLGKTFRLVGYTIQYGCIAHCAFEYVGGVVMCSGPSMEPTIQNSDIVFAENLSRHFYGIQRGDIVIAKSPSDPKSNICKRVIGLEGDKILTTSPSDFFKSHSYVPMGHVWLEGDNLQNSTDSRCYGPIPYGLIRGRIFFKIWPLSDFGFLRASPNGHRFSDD
UniProt Q9H6V9, sequence (Q9H6V9 whole entry, looked up): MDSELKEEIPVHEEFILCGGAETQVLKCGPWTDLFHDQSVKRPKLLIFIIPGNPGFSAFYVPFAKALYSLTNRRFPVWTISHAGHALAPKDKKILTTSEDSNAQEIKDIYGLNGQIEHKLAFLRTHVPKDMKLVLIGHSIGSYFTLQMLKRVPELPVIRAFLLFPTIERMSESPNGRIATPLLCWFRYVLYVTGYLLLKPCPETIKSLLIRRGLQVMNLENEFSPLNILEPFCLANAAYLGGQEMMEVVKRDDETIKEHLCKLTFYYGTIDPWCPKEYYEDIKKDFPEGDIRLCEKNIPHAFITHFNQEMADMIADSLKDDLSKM

Target	log2 fold change [1]	log2 fold change [2]	log2 fold change [3]	log2 fold change [4]	log2 fold change [5]
MFN1 (UniProt Q8IWA4)	0.058	0.042	0.05	0.07	-0.01
LMNA (UniProt P02545)	0.043	-0.016	-0.044	-0.017	0.052
IGF2BP2 (UniProt Q9Y6M1)	0.122	-0.271	-0.038	0.25	0.019
LDAH isoform 2 (UniProt Q9H6V9)	-0.125	0.019	0.086	0.174	-0.059
LUC7L2 (UniProt Q9Y383)	0.023	-0.044	0.036	0.006	0.014
IL27RA (UniProt Q6UWB1)	0.021	0.144	0.002	0.097	0.096
KCTD10 (UniProt Q9H3F6)	-0.014	-0.009	0.007	-0.01	0.03
KDM5D isoform 3 (UniProt Q9BY66)	0.2	0.086	0.102	-0.022	0.037
IPO7 (UniProt O95373)	-0.082	0.031	0.069	-0.025	0.003
KCT2 (UniProt Q8NC54)	0.046	0.024	-0.01	-0.014	0.028
LUC7L (UniProt Q9NQ29)	0.011	-0.015	-0.011	0	0.027
MIA2 (UniProt Q96PC5)	-0.036	0.041	0.02	0.029	0.027
KIFBP (UniProt Q96EK5)	-0.075	0.025	0.06	-0.058	0.005
IMMP1L (UniProt Q96LU5)	0.054	0.045	0.101	-0.021	0.024
MAD2L1 (UniProt Q13257)	-0.045	0.077	0.067	-0.021	-0.019
MGST1 (UniProt P10620)	-0.061	0.032	-0.11	0.05	0.008
LEMD2 (UniProt Q8NC56)	-0.031	0.136	0.114	-0.017	0.005
LIMA1 isoform 4 (UniProt Q9UHB6)	0.002	0.014	-0.002	-0.028	0.034
MFSD5 isoform 2 (UniProt Q6N075)	0.071	0.08	0.112	-0.049	-0.055
JMJD6 isoform 3 (UniProt Q6NYC1)	-0.004	0.046	0.055	0.006	0.097
LAMP2 isoform 2 (UniProt P13473)	0.051	-0.015	0.04	0.052	0.007
LARP7 isoform 3 (UniProt Q4G0J3)	0.018	-0.032	0.045	-0.048	0.027
KSR1 (UniProt Q8IVT5)	-0.044	0.033	0.137	0.044	0.018
LPIN3 isoform 2 (UniProt Q9BQK8)	-0.047	0.066	0.075	-0.138	-0.044
MARCKSL1 (UniProt P49006)	-0.052	0.029	-0.032	-0.008	0.011
LONP2 (UniProt Q86WA8)	-0.036	0.009	0.02	0.009	-0.147
KDELR2 (UniProt P33947)	-0.038	-0.015	0.076	-0.137	0.115

Target	log2 fold change [1]	log2 fold change [2]	log2 fold change [3]	log2 fold change [4]	log2 fold change [5]
KIF13A (UniProt Q9H1H9)	0.022	0.039	0.054	-0.059	-0.027
MAPKAPK5 (UniProt Q8IW41)	0.042	0.001	0.015	-0.069	-0.009
LPGAT1 (UniProt Q92604)	-0.068	-0.136	-0.02	0.086	0.074
IGF2R (UniProt P11717)	0.013	0.007	-0.008	0.001	-0.002
MCU (UniProt Q8NE86)	-0.02	0.035	0.038	-0.018	-0.013
MDC1 (UniProt Q14676)	-0.005	-0.045	-0.092	0.068	0.04
LUC7L3 (UniProt O95232)	0.002	-0.021	0.023	0.021	0.028
KTN1 (UniProt Q86UP2)	0.005	-0.012	0.019	0.036	0.001
LMF2 (UniProt Q9BU23)	-0.001	-0.013	0.097	-0.012	-0.053
IGFBP4 (UniProt P22692)	-0.019	-0.046	0.087	-0.103	0.148
MAP2K7 isoform 4 (UniProt O14733)	-0.009	0.029	0.065	0.013	0.044
ILVBL (UniProt A1L0T0)	-0.016	0.371 (active)	0.075	-0.067	-0.127
ITM2B (UniProt Q9Y287)	0.013	-0.068	0.061	-0.028	-0.112
MAGEA9 (UniProt P43362)	0.046	-0.03	0.047	-0.055	-0.067
MARK2 (UniProt E9PC69)	-0.029	0.038	0.174	0.126	-0.052
KIF3A (UniProt Q9Y496)	0.027	0.039	0.054	0.049	0.002
LENG8 (UniProt Q96PV6)	0.036	0.177	-0.356	-0.028	0.022
KMT2C isoform 3 (UniProt Q8NEZ4)	0.032	0.04	0.017	-0.076	-0.001
LARP1 (UniProt Q6PKG0)	0.002	-0.046	-0.046	0.151	-0.002
LMNB1 (UniProt P20700)	0.08	-0.005	-0.009	-0.018	0.042
LIAS (UniProt O43766)	0.001	-0.042	0.008	0.049	0.05
MFGE8 (UniProt Q08431)	0.005	-0.051	-0.091	-0.068	-0.129
MAPRE3 (UniProt Q9UPY8)	-0.042	0.011	0.026	-0.01	-0.014
METAP1D (UniProt Q6UB28)	0.106	-0.125	0.083	0.08	0.127
MFF (UniProt Q9GZY8)	-0.013	0.041	0.064	-0.017	-0.001
KLC2 (UniProt Q9H0B6)	-0.046	0.085	0.118	0.032	0
